Pol iota inh = inhibitors of human DNA polymerase iota; Q9UNA4; Pol iota fluorescent replication assay, 10 min; Potency, µM (highest dose often 115 µM), for inactives: top-dose activity, negative = inhibition, hits mostly inhibitors; actives 1% (n = 390,000); AID 588590; further: potency means the concentration at half of the fitted maximal effect
Target sequence (Q9UNA4 whole entry, looked up): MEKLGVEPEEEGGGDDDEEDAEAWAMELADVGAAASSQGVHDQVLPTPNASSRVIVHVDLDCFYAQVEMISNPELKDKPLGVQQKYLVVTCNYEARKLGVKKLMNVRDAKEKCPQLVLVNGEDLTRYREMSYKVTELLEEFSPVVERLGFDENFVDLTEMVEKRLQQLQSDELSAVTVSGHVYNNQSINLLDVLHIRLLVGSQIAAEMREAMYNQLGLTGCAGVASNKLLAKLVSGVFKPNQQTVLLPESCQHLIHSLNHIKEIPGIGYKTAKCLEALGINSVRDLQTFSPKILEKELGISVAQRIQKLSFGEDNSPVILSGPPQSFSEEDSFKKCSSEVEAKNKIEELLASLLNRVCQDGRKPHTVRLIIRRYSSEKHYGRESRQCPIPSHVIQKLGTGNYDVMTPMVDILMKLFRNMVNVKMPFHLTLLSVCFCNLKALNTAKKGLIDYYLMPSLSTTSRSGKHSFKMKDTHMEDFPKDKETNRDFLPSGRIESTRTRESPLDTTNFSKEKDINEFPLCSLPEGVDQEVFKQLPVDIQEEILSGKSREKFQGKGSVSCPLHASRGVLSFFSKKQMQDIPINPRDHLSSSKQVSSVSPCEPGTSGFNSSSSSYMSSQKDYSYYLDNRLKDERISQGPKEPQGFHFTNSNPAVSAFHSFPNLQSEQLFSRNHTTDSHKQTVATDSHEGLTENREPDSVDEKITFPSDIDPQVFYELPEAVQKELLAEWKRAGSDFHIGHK
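Pol iota at 10 nM preincubated 15 min with compounds at room temperature; reaction started with fluorescent substrate, 50 nM final. Fluorescence read kinetically at 0 and 10 min; buffer-only wells as negative control.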
PI4K2A block = blocks human PI4K2A kinase activity; Q9BTU6; purified PI4K2A, ADP-Glo luminescence, 1 h; stronger effect = lower value; activity change, negative = inhibition, % at 76.9 µM; actives 0.13% (n = 420,000); AID 1346378; in the data active means activity change below about -50%; inconclusive means mostly about -30% to -49%;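 further: -100% = wells without enzyme as full effect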
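PI4K2A activity was measured by ADP-Glo luminescence: enzyme (4 ug/mL stock) and phosphatidylinositol (1.2 mM stock) in Tris pH 7.5/MgCl2/EGTA/Triton X-100 buffer were reacted with ATP (300 microM stock) for one hour at ambient temperature.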
POLH inh = inhibitors of human DNA polymerase eta; Q9Y253; recombinant Pol eta, fluorescent DNA replication assay; Potency, µM (highest dose often 114 µM), without a hit: at the top dose activity change, negative = inhibition, actives largely listed as inhibitors; actives 1.2% (n = 390,000); further: potency means the concentration at half of the fitted maximal effect; on the % scale 0 is the no-effect control and ±100 the full control effect
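Pol eta (10 nM) was preincubated with compounds for 15 min at room temperature, after which fluorescent replication substrate (50 nM final) was added to start the reaction. Fluorescence was read kinetically at 0 and 10 min.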
Pol kappa inh = DNA polymerase kappa (human) inhibition; Q9UBT6; purified Pol kappa, fluorescent DNA synthesis assay, 10 min; Potency, µM (series often up to 107 µM), for inactives: top-dose activity, negative = inhibition, actives largely listed as inhibitors; actives 0.53% (n = 400,000); further: potency means the concentration at half of the fitted maximal effect; on the % scale 0 is the no-effect control and ±100 the full control effect
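Pol kappa 10 nM + cpd, 15 min RT; start w/ substrate 50 nM final; fluorescence kinetic read, 0 and 10 min. Neg ctrl: buffer, no enzyme.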
POLB inh = blocks human DNA polymerase beta activity | P06746 | Pol beta primer extension/strand displacement, fluorescence kinetic | Potency, µM (top dose mostly 114 µM), inactives show top-dose activity change, negative = inhibition, most hits filed as inhibitors | actives 1.3% (n = 340,000) | AID 485314; further: potency means the concentration at half of the fitted maximal effect; on the % scale 0 is the no-effect control and ±100 the full control effect
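Pol beta (10 nM) and compounds were preincubated 15 min at room temperature, then 50 nM substrate (final) started primer extension/strand displacement. Reads were taken at 0 and 10 min; concentration-response data were fitted to a four-parameter Hill equation.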
PI5P4Ka inh = blocks human PI5P4K alpha kinase activity | AID 652105 | actives 1.2% (n = 330,000) | max response, % | PI5P4Kalpha enzyme, ADP-Glo luminescence, 60 min; stronger effect = lower value; active means max response of -50% or lower; inconclusive means between -30% and -50%; inactive means -30% or higher; further: value at the top dose of about 77 µM; on the % scale 0 is the no-effect control and ±100 the full control effect
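PI5P4Kalpha ADP-Glo assay; 5 microM ATP final; 60 min RT reaction; HEPES pH 7.4/EGTA/CHAPS, 5% DMSO; controls lacking substrate or enzyme; luminescent end-point.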
Numbers without * were called inactive; ? = inconclusive; / = not tested or not shown; [ ] = remark or other dose. An excerpt weighted towards active compounds, which were near 2.8% of everything screened. Unless noted, the call rests on the fitted dose curve; in most records, active means well fitted inhibition curve with a large enough effect; inconclusive means small, poorly fitted or top-dose-only effect, or another doubt; inactive means no such curve, though single readings can be large or run the other way.

SMILES | Pol iota inh | PI4K2A block | POLH inh | Pol kappa inh | POLB inh | PI5P4Ka inh
CC(C)Nc1ccc(Nc2ccnc3cc4ccccc4cc23)cc1 | ? | 2 | -18% | ? | 14µM* | -19
CCCCN(CC)CCCNC(=O)c1cc2c(-c3ccc(OC)c(OC)c3)nn(C)c2s1 | ? | 1 | ? | -23% | 3.5µM* | 0
CN=c1scc(-c2ccco2)n1/N=C/c1ccc(O)c(O)c1 | ? | -15 | ? | ? | 2.8µM* | ?
COc1ccc(C(=O)CSc2ccc(-c3ccco3)nn2)cc1 | ? | -13 | ? | -24% | 14µM* | ?
CN(C)c1cccc2c1c(NS(=O)(=O)c1cn(C)cn1)nn2C | 40µM* | ? | -24% | -10% | -2% | -7
Cc1cccc(NC(=O)[C@@H]2CC(=O)O[C@@H]2c2ccccc2)c1C | / | 2 | / | / | / | /
COc1cc(C(=O)Nc2ccc(C)c(S(=O)(=O)N(C)C)c2)ccc1OCC(=O)N1CCOCC1 | 50µM* | -10 | ? | -9% | / | -12
CC(C)C[C@H]1CN(CCCC[C@@H]2CNC(=O)C(=O)N2Cc2ccccc2)C(=O)C(=O)N1CCc1ccccc1 | / | 4 | / | / | / | -3
Cc1ccc(S(=O)(=O)n2c(N)nc3ccccc32)cc1 | -12% | -2 | -15% | 2% | -6% | 6
O=C(CSc1ccc(-c2ccco2)nn1)N1CCCCCC1 | 36% | -1 | -6% | -8% | -3% | -3
CSc1nc(=S)c2[nH]c(=S)[nH]c2[nH]1 | 14µM* | -6 | -14% | -26% | -1% | -87*
CC(=O)Nc1cc(-c2ccc(F)cc2)cn2c(-c3ccc(F)c(Cl)c3)cnc12 | / | -7 | / | / | / | -1
CN(C)CCN1CCN(c2cccc(Cl)c2)C1=O | / | -2 | / | / | / | /
CNS(=O)(=O)c1cccc(C(=O)OCC(=O)c2ccc[nH]2)c1 | 40µM* | -15 | 45µM* | -42% | / | -62*
CC(=O)Nc1cccc(NC(=O)CSc2ccc(-c3sc(-c4ccccc4)nc3C)nn2)c1 | ? | 1 | -19% | ? | 5.6µM* | /
CCOC(=O)C1=NOC(C(=O)NC2CCCC2)(C(=O)c2ccc(OC)cc2)C1 (stereo not drawn) | / | -6 | / | / | / | /
CC(/C=C1\SC(=S)N(CCCC(=O)Nc2ccc(C(=O)O)cc2)C1=O)=C\c1ccccc1 | ? | 1 | 32µM* | -27% | ? | ?
C/C=C/C/C=C/CCC(=O)[C@H]1O[C@H]1C(N)=O | / | / | / | 3%[19.4 µM] | / | /
COc1cccc(CNC(=O)Nc2ccc3c(c2)N(C)C(=O)c2ccccc2S3)c1 | 77% | -5 | -16% | -19% | 20% | /
CNC(=S)N/N=C/c1ccc(-c2ccc(Cl)c([N+](=O)[O-])c2)o1 | 14% | -5 | 0% | -6% | 8.9µM* | -11
CC(=O)SC1CC2=CC(=O)CC[C@]2(C)C2CC[C@@]3(C)C(CC[C@@]34CCC(=O)O4)C12 (stereo partly drawn) | / | 0 | / | -12%[60.1 µM] | / | /
O=C(NC1CCCc2ccccc21)c1cnn2c1NC(=C1CC1)C=C2C(F)F (stereo not drawn) | -4% | / | / | -16% | / | /
Cc1c(CC(=O)N[C@@H](C)C(=O)O)c(=O)oc2c(C)c3occ(-c4ccccc4)c3cc12 | ? | 4 | 4% | ? | -29% | -20
COc1ccc(C(=O)COC(=O)/C=C/c2ccccc2)c(OC)c1 | 35µM* | -14 | 40µM* | 45µM* | / | -61*
COc1cc2c(NC3CCN(C)CC3)nc(N3CCCCC3)nc2cc1OCCCN(C)C | 40µM* | / | / | ? | / | /
SMILES | Pol iota inh | PI4K2A block | POLH inh | Pol kappa inh | POLB inh | PI5P4Ka inh
CC(C)(C)n1ncc2c(=O)n(Cc3c(F)ccc(F)c3Cl)cnc21 | 7% | / | / | -18% | / | /
COc1ccc(/C=C2\SC(=S)N(NS(=O)(=O)c3ccccc3)C2=O)c(OC)c1 | -1% | -13 | ? | 3% | -22% | -58*
O=C(NN1C(=O)/C(=C\c2ccc(O)c([N+](=O)[O-])c2)SC1=S)c1ccccc1Cl | ? | -9 | ? | ? | ? | -78*
CC(=O)C1=CCC(c2ccccc2)N(S(=O)(=O)c2ccccc2C)C1 (stereo not drawn) | / | 1 | / | / | / | 8
CC1=NN(c2nc(-c3ccc(C)cc3)cs2)C(=O)C1N=Nc1cccc(C)c1 (stereo not drawn) | 11% | -2 | -14% | -4% | ? | 2
Cc1cccc(Nc2nc(N)c(C#N)c(CC#N)c2C#N)c1 | 107% | -5 | -13% | -3% | 30% | -54*
O=C(O)COc1cccc(NC(=O)c2ccccc2)c1 | ? | -14 | 79µM* | -3% | 2% | /
CCc1nnc(NC(=O)c2ccc(Cl)c(S(=O)(=O)N3CCc4ccccc43)c2)s1 | ? | -2 | ? | -24% | 20µM* | -12
CCNC(=O)C1(C)CCCN(Cc2cc(-c3ccccc3)n(C)n2)C1 (stereo not drawn) | / | -1 | / | / | / | -1
CCOc1ccccc1OCC1CNCCO1 (stereo not drawn) | / | 0 | / | / | / | /
CC1(C)CC(=O)C(N=Nc2cc(S(=O)(=O)N3CCOCC3)ccc2Cl)=C(O)C1 | 3% | 2 | -18% | 2% | 22µM* | -2
COc1ccccc1C(=O)NC(=O)COC(=O)c1nccnc1N | 3% | 9 | 18µM* | -22% | / | 0
CCOC(=O)C1=C(Cc2ccc(Cl)cc2)C(=O)c2ccccc2C1=O | 14µM* | -9 | -28% | 8% | 10% | /
CNc1nc(N2CCCN(C)CC2)nc2cc(OC)c(OC)cc12 | ? | / | / | -23% | / | /
CC(C)NC(=O)N1CCC2(CC1)CCN(S(C)(=O)=O)CC2 | / | / | / | 1%[60.1 µM] | / | /
COc1ccc(-n2c(SCC(=O)Nc3cc(C)cc(C)c3)nc3c(oc4ccccc43)c2=O)cc1 | 29% | -10 | -17% | 10% | 26% | /
CC1=C(C)CS(=O)N(c2ccc(S(N)(=O)=O)cc2)C1 (stereo not drawn) | ? | -52* | 12% | -8% | 28% | 5
CN(c1ccc(C(=O)NCCSCc2ccco2)cc1)S(C)(=O)=O | 7% | 5 | -14% | -2% | 1µM* | -4
OCC(O)C[n+]1cccc(Br)c1 (stereo not drawn) | 2% | / | / | -3% | / | /
COc1ccc(-n2c(=O)c3sc4ccccc4c3n(CC(=O)NCc3ccccc3)c2=O)cc1 | 68% | -2 | -13% | 5% | 22% | /
